Screening data (PubChem BioAssay)
Shiga inhibitor – Shiga toxin inhibition; Vero cells, Shiga toxin protein synthesis inhibition reporter; inhibition, % at 38.7 µM; actives 9.2% (n = 290,000); in the data active = inhibition mostly above about 28%, no sharp cut-off; inactive = mostly below about 43%; also: 0% is about no effect
Pf growth 48h – inhibits P. falciparum growth in the first generation, 48 h; Potency, µM (titrated, usually from 28.7 µM), without a hit: at the top dose activity change, negative = inhibition, hits mostly inhibitors; actives 5.9% (n = 310,000); P. falciparum luciferase growth in erythrocytes, 48 h; also: potency is read from the fitted curve at half-maximal effect; % is scaled to controls: 0 for no effect and ±100 for the full control effect
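Compounds are pin-transferred into medium, infected erythrocytes (2% hematocrit, 0.1% parasitemia final) are added, and plates sit one parasite generation at 37 C in 5% CO2. Detection reagent is then added and luminescence measured.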
HCV inh – inhibitors of hepatitis C virus infection | Huh7.5.1 HCVcc-Cre infection, luciferase reporter, 44 h | Potency, µM (doses to about 41.8 µM), for inactives: at the top dose activity change, negative = inhibition, hits mostly inhibitors | actives 3.4% (n = 340,000) | AID 651820; also: potency is read from the fitted curve at half-maximal effect; % is scaled to controls: 0 for no effect and ±100 for the full control effect
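Reporter virus HCVcc-Cre (~0.5 moi) infects cells exposed to compound; seeding density 1,000 cells/well with 4 h settling beforehand. Luminescence, 15 sec read, taken 44 h post-infection following a 15 min RT substrate incubation.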
Pf growth 96h – P. falciparum growth inhibition at 96 hour, primary screen for plastid delayed-death inhibitors; Potency, µM (series often up to 28.7 µM), for inactives: at the top dose activity change, negative = inhibition, usual class: inhibitors; AID 504834; actives 6.9% (n = 320,000); P. falciparum luciferase reporter growth, 96 h; also: potency is read from the fitted curve at half-maximal effect; % is scaled to controls: 0 for no effect and ±100 for the full control effect
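Parasite growth measured via integrated firefly luciferase reporter in P. falciparum. Infected erythrocytes at 2% hematocrit, 0.05% parasitemia final were treated 96 hours at 37 C under 5% CO2, and luminescence was read.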
CHX counter – affects cycloheximide protein synthesis inhibition readout, counter-screen. cell reporter, cycloheximide protein synthesis inhibition counterscreen. max response, %. actives 12% (n = 300,000); in the data active = max response mostly above about 13%, no sharp cut-off; inactive = mostly below about 14%; also: read at 38.3 µM for the half of the compounds with a filed dose; 0% is about no effect
HCMV inh – blocks human cytomegalovirus replication; actives 4.5% (n = 410,000); AID 1259415; activity change, negative = inhibition, % at 57.5 µM; HFF cells, HCMV-luciferase reporter, 72 h; active compounds read low; in the data active = activity change below about -60%; inconclusive = no clear call, values can overlap the other calls; inactive = above about -39%; also: % is scaled to controls: 0 for no effect and ±100 for the full control effect
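Cell-based, HFFs, 1000 cells/well, 16 h 37C; cpds in DMSO + HCMV-luc, MOI 1 PFU/cell; 72 h 37C; OneGlo luminescence after 5 min RT; norm. to buffer vs Salinomycin 10uM.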
Starred values were filed as active, the others as inactive; ? = inconclusive; . = no result given; + = active, no number; [ ] = another dose, or the depositor's remark. The list is not random: actives were taken first. Their share in the collection is about 21%. Unless noted, calls follow the shape of the dose curve; as a rule, active = well fitted inhibition curve with a large enough effect; inconclusive = small, poorly fitted or top-dose-only effect, or another doubt; inactive = no such curve, though single readings can be large or run the other way.

SMILES | Shiga inhibitor | Pf growth 48h | HCV inh | Pf growth 96h | CHX counter | HCMV inh
CCN1CCN(c2ccc([N+](=O)[O-])c(Sc3nc4ccccc4[nH]3)c2)CC1 | -23.2 | ? | 22.4µM* | 2.62µM* | 0.7 | -31.8
CC1Sc2ccc(S(=O)(=O)N3CCC(C(=O)Nc4cccc(Cl)c4)CC3)cc2NC1=O (centres undefined) | -2.9 | ? | 3.16µM* | -5.9% | -2.9 | -99.9*
CCN1C(=O)c2ccccc2Sc2ccc(NC(=O)N3CCN(c4cc(C)ccc4C)CC3)cc21 | . | . | . | . | . | -61.0*
COc1cc(CN2CCN(Cc3c[nH]c4ccccc34)CC2CCO)cc(OC)c1 (centres undefined) | -15.0 | -21.5% | -8.2% | 10.4µM* | -1.3 | -0.3
CC(C)CNC(=O)COC(=O)c1ccc(F)cc1Cl | 51.8* | 14.5% | 9.4% | 17.3% | 28.4* | -5.8
COc1cccc(CNC(=O)CNS(=O)(=O)c2ccc3nc(C)sc3c2)c1 | . | . | . | . | . | -39.3
Cn1c(=O)c(C(=O)c2ccccc2)nc2ccccc21 | -17.9 | . | 25.7% | 1.4% | -5.4 | -3.8
COc1ccc(-c2csc(NC(=O)c3cc(-c4cccs4)nc4ccccc34)n2)c(OC)c1 | 10.9 | ? | 22.6% | ? | -1.2 | -7.9
O=C(CN1CCN(c2ccccn2)CC1)Nc1cccc(Br)c1 | 11.1 | -10.2%[0.00184 µM] | -11.2% | 7.2% | 13.0 | ?
Cc1ccc(C(=O)N/N=C/c2cc(C)n(-c3ccc(Br)cc3)c2C)cc1[N+](=O)[O-] | 22.1 | -1.3% | 20µM* | -13.2% | 8.7 | -28.5
Cc1cccn2c(=O)c3cc(C(=O)NCCc4ccc(S(N)(=O)=O)cc4)n(C)c3nc12 | . | . | . | . | . | -2.9
Cc1cccc(C)c1NC(=O)[C@@]1(CC(=O)O)CC(/C=C/c2ccccc2)=NO1 | -9.4 | -2.9% | 8.4% | 22.8% | -4.8 | 26.3
COc1ccc(N2CCN(c3ncnc4c3cnn4C)CC2)cc1 | . | . | . | . | . | -61.0*
COc1cc(Nc2cc3c(cn2)nc(-c2ccco2)n3C)cc(OC)c1OC | . | . | . | . | . | 10.6
CCN(C(=O)c1cc(S(=O)(=O)N2CCc3ccccc32)cn1C)c1ccccc1 | -1.6 | -4.2% | -30.0% | 0.0% | -3.6 | -10.2
COc1ccc(OC)c(CN2CCN(C(=O)CCNC(=O)c3ccc(Br)cc3)CC2)c1 | . | -6.1% | -8.2% | 0.0% | . | ?
Cc1ccc(-c2nc3ccccc3c(=O)n2-c2ccncc2)cc1 | -4.3 | -66.5% | 5.1% | ? | 0.5 | -8.3
CC(C)NC(=O)CC(=O)N/N=C/c1cccs1 | -8.7 | ? | 1.5% | 1.8% | -3.1 | -28.3
O=C(CSc1ccccc1)N1CCc2c([nH]c3ccccc23)C1c1ccc(Cl)cc1 (centres undefined) | . | . | . | . | . | -31.2
COc1cccc(NC(=O)C2CCN(C(=O)N3CC(C)Oc4ccccc43)CC2)c1 (centres undefined) | . | . | . | . | . | 1.9
Cc1ccc(C)c(NC(=O)C(c2ccccc2)N2Cc3ccccc3C2=O)c1 (centres undefined) | . | . | . | . | . | -38.2
COc1ccc(CNC[C@H]2O[C@@H](n3ccc(=O)[nH]c3=O)[C@H](O)[C@@H]2O)cc1OC | . | . | 6.31µM* | . | . | -12.9
CNC(=S)N/N=C/c1cc(C)n(-c2ccc(Cl)c(Cl)c2)c1C | 52.1 | 14.7µM* | ? | 9.28µM* | 21.9* | -68.3*
CCN(CC)S(=O)(=O)c1ccc2oc(Nc3ccc(OC)cc3OC)nc2c1 | 17.1 | ? | 10µM* | 10.4µM* | -1.6 | 4.1
Cc1cccc(C(=O)N2CCN(c3ncnc4c3cnn4-c3ccccc3)CC2)c1 | -3.0 | 9.28µM* | ? | -14.6% | -1.6 | 7.8
SMILES | Shiga inhibitor | Pf growth 48h | HCV inh | Pf growth 96h | CHX counter | HCMV inh
Cc1ccc(C2C(N)C(=O)N2c2ccc(C)cc2)cc1 (centres undefined) | 2.5 | -2.7% | -2.9% | ? | -2.2 | -31.2
O=C(Cc1csc(NC(=O)Nc2ccc(Cl)cc2)n1)NC1CCCC1 | . | ? | 7.08µM* | ? | . | ?
COc1ccc(N2CCN(C(=O)c3cc4ccccc4o3)CC2)cc1 | 12.9 | 2.9% | 5.2% | 52.1% | 10.0 | -17.7
CCOC(=O)N1CCC2(CC1)OC(=O)C(C)=C2C(=O)NCc1cccc(OC)c1 | . | . | . | . | . | 0.0
Brc1ccc(OCc2nc(-c3ccccn3)n[nH]2)cc1 | 34.1 | . | ? | -57.7% | 28.8* | 58.2
COc1ccc(NC(=O)COc2cccc3c2CCNC3=O)cc1 | . | -13.2% | 19.5% | ? | . | 26.7
CN(C)c1ncnc2c1ncn2C1OC(CO)C(O)C1O (centres undefined) | -7.8 | -18.1% | 4.47µM* | . | -2.8 | 1.7
CCC(=O)c1c[nH]c(C(=O)NCCc2ccccn2)c1 | 42.2 | 33.9% | 18.8% | 33.6% | 25.6* | 44.4
COc1ccc(C(Cl)=C(c2ccc(OC)cc2)c2ccc(OC)cc2)cc1 | 14.1 | 9.28µM* | 2.6%[8.37 µM] | ? | 2.1 | 17.7
Cc1ccc2c(c1)C1CC(C)(O2)N(c2cccc(C(=O)N3CCN(c4ccccn4)CC3)c2)C(=O)N1 (centres undefined) | -5.3 | -28.3% | -18.3% | ? | -0.6 | ?
O=C(NCc1cccnc1)/C(=C/c1ccc(-c2cccc(Cl)c2)o1)S(=O)(=O)c1ccccc1 | -27.4 | 13.1µM* | 27.8% | 3.29µM* | -8.9 | -4.8
Cc1c2cnn(CC(=O)Nc3c(F)c(F)cc(F)c3F)c(=O)c2c(C)n1Cc1ccccc1F | -2.2 | -13.6% | -6.8% | 9.28µM* | -0.8 | 18.6
CC(OC(=O)c1c[nH]c2ccccc12)C(=O)N1CCCC1 (centres undefined) | . | ? | 7.4% | 7.5% | . | ?
CC1(C(=O)N/N=C/c2ccccc2)CC1(Cl)Cl (centres undefined) | . | 0.1% | 11.0% | 3.29µM* | 25.6* | 27.9
CCCC(=O)NC(c1ccco1)c1c(O)ccc2ccccc12 (centres undefined) | -15.5 | ? | -11.2% | ? | 7.2 | -83.6*
CCc1ccc(NC(=O)C2CCN(S(=O)(=O)c3ccc4c(c3)NC(=O)C(C)S4)CC2)cc1 (centres undefined) | -4.3 | ? | 8.91µM* | ? | -4.8 | -97.2*
CN(CCN1CCOCC1)C(=O)c1cc(COc2ccc(F)cc2Cl)on1 | . | . | . | . | . | -2.3
O=S(=O)(Nc1cccc2cccnc12)c1ccc(Br)cc1 | -11.3 | . | . | . | -3.1 | .
O=C(NNC(=O)c1ccccc1Br)c1ccncc1 | -7.1 | 24.1% | 3.4% | 10.4µM* | -4.0 | -64.6*
CN=Cc1nc(-c2ccccc2)oc1O | + | 157.0% | -2.1% | 193.4% | 29.8* | 29.7
COc1ccc(CCNC(=O)c2cccs2)cc1OC | 7.6 | -28.0%[1.15 µM] | -5.7% | -13.7% | -2.4 | 71.7
